89 sequences from the supplement of paper PMC11417369 can be followed below.

± gives the standard deviation of the averaged measurements. Whole data set: some 25,000 sequences, median “ln(normalized median fluorescence intensity)” near 8.9, cut for the highest 2% near 10. What follows is part of a selection rich in the highest values, with near analogues and random picks from the rest.

For this experiment, the system named is PfAP2-LT AP2 domain (GST-tagged). As to the kind of experiment: gcPBM binding intensity (ln(normalized median fluorescence intensity)); higher = stronger DNA binding. In short, it runs like this: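 For binding intensity, the highest Masliner-normalised natural-log median intensity across replicate spots of either probe orientation was taken. Protein bound to the array was stained with Alexa488 anti-GST antibody and scanned at 488 nm. The protein, GST-tagged P. falciparum DNA-binding domains from E. coli at about 25 μg on average, had been applied for 1 h to an Agilent 4 × 180k array of primer-extended double-stranded 36-bp intergenic genomic probes and negative controls.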
Turning to “AATACAGACAGACACACACACAAAATAAAATACAAA [CACACA_site245]”, the “gcPBM binding intensity (ln)” value turned out to be 9.95 ± 0.38.
Then “ATATATATATATATATGTACATATGTCAACTGTCTA [XGTACX_site8636]”, with 10.1 ± 0.43; and “GAGAGAGAAATAAAAAGTACATACATATATATACAT [XGTACX_site2267]”, with 8.84 ± 0.58; and “TACTTATTGTGATACTTATATTATTTTATGATTAAA [XGTACX_negctrl_site353]”, with 8.5 ± 0.42.
Regarding “TCATAGTATAAACACACACACACACCCATATATATA [CACACA_site8512]”, the “gcPBM binding intensity (ln)” value turned out to be 10.1 ± 0.31.
For “TTTATTAATAAACACACACACACACCCAAAATAAAA [CACACA_site7966]”, the “gcPBM binding intensity (ln)” value stood at 10.2 ± 0.18.
As for “ATATAACATAGACACACACACATATAAATATATTAT [CACACA_site7865]”, the figure is 9.67 ± 0.14; as for “AATTTTCTACAAATGTGTACTAAATAAAATATTACT [XGTACX_site7175]”, 8.63 ± 0.39; as for “AATGATCATATATACACACACACAAAAAAAAAAAAA [CACACA_site4009]”, 9.6 ± 0.45.
Turning to “AGTATACATATATATACACACACACCGATATATATA [CACACA_site8357]”, the “gcPBM binding intensity (ln)” value came to 9.74 ± 0.23.
As for “TATAAGAAATAAAACCTGATTATAAACCTGTAACCA [CACACA_negctrl_site1302]”, the figure is 8.63 ± 0.37; as for “TTTCTAATTTATATCACACACATATATAAATAGTAA [CACACA_site6156]”, 8.72 ± 0.42.
Then “TATATATATAAATACACACACACACCGATATATATA [CACACA_site5408]”, with 9.97 ± 0.11.
“AAAAAAAAAAAACACACACACACATACAAAATATAT [CACACA_site1448]”: the “gcPBM binding intensity (ln)” value was 10.04 ± 0.071.
For the sequence “AAAAAAAAATTAAAAACACACATATATATATATATA [CACACA_site1580]”, the “gcPBM binding intensity (ln)” value amounted to 9.73 ± 0.014.
With “TATAAAAAAATATATATATATATTATATGTGTAGAA [TGCATGCA_negctrl_site391]”, the “gcPBM binding intensity (ln)” value worked out at 8.71 ± 0.54.
As for “ACAACACATATTCATCGTACATGTATTAGGAAGACA [XGTACX_site1859]”, the figure is 9.04 ± 0.42.
Then “ATCAAATAGAGACACACACACCTAAACATAAAAGAA [CACACA_site7321]”, with 9.78 ± 0.48.
In the case of “CATATACATATATGTAGTACGTGTTCTTCTATATGA [XGTACX_site8344]”, the “gcPBM binding intensity (ln)” value is 8.84 ± 0.44.
As for “TACATATTTATATACACACACACACGGATATTTATA [CACACA_site7239]”, the figure is 9.87 ± 0.45.
Then “GTATAATATGAACACACACACACACCCAAAAAAAAA [CACACA_site5152]”, with 10.3 ± 0.45; and “CATATAAAAGGACACACACACACATATAAATATGTA [CACACA_site6568]”, with 9.88 ± 0.3.
Then “TAGACTCCCAGACACACACACACACCCATATAATAT [CACACA_site593]”, with 10.2 ± 0.35; and “GTTCATAAATTAAACACACACACACCGCTGGATACC [CACACA_site5779]”, with 9.77 ± 0.16; and “AAAAAAAAAAAACACACACACATAGACCTCCAATAG [CACACA_site3562]”, with 9.77 ± 0.25.
Turning to “CGCACACGCAGACACACACACACATATAAATAAATA [CACACA_site7101]”, the “gcPBM binding intensity (ln)” value was 9.74 ± 0.37.
Then “ATTCATTATTCACCTTGTACACAAATGATTATCGTA [XGTACX_site455]”, with 8.93 ± 0.45; and “AAAATTTATAAAAGCACACAAAATAAAAAAAAATGA [CACACA_site1491]”, with 8.88 ± 0.46; and “TTAGTTATTAAAAAAAGTACATAAGTAGATATCATC [XGTACX_site8712]”, with 8.7 ± 0.45.
As for “AAAAAAATTAATATGTCAGCACATATATACATACAT [GTGCAC_negctrl_site110]”, the figure is 8.88 ± 0.41.
Then “TATTAAGAAGAAAATTCACACATTTGTACCTCTCTT [CACACA_site4822]”, with 8.86 ± 0.47; and “TTATAAATTCAATGTACTACACAAAATGAATTTAAT [XGTACX_site6683]”, with 8.53 ± 0.35.
With “CACAAATATACAAATACACACAAATATACAAATACA [CACACA_site2385]”, the “gcPBM binding intensity (ln)” value was 9.42 ± 0.44.
As for “CTAAATATATAAAAAAGTACAAAATAAATAATAATT [XGTACX_site2442]”, the figure is 8.79 ± 0.46; as for “AAAAAAAAAATATATATATATATATATATATATATA [GTGCAC_negctrl_site467]”, 10.1 ± 0.2; as for “TATATATAAAAACACACACACACACCCTATAATTAT [CACACA_site4063]”, 10.18 ± 0.042.
Take “ATATAATAAAATGACACACGCATATATATATATATA [CACACA_site2789]”: the “gcPBM binding intensity (ln)” value came to 9.955 ± 0.021.
Then “AAAACAAACGGACACACACACATATATATATATATA [CACACA_site5924]”, with 10.2 ± 0.44; and “AAAAAAGATAATTATGCACACACACCCACCCACCCA [CACACA_site8825]”, with 10.085 ± 0.0071.
Then “AAATAAAAAAAAAAAAAAAATAACTTAAATGGGATA [TGCATGCA_negctrl_site595]”, with 8.33 ± 0.58; and “TTTTTTTTTTTAAGGTGTACAATAAAAATTTATGCA [XGTACX_site8860]”, with 8.23 ± 0.35; and “TTTACATTTCAGTAGACACACAAAAAATAATACTAA [CACACA_site512]”, with 8.76 ± 0.43.
Then “ATTTCAAATTAATTTACACACTTCATACTAAAAGAC [CACACA_site3176]”, with 8.71 ± 0.4; and “AAAAAAAAAAAAAACACACACACACCCATACAAAAT [CACACA_site1446]”, with 10.12 ± 0.064.
Consider “ATATAATGTGTAGGCCGTATTTACGTTTGGCAATCA [CACACA_negctrl_site1130]”, for which the “gcPBM binding intensity (ln)” value amounted to 8.99 ± 0.56.
Consider “GAGAAAAATAAATACACACACATAAATAAATACATA [CACACA_site5102]”, for which the “gcPBM binding intensity (ln)” value was determined as 9.74 ± 0.42.
Take GTGGTTGTAATGGTGGTGCATATTGTATATTATGTT: the “gcPBM binding intensity (ln)” value was 9.515 ± 0.078.
In the case of “ATGGTTTTTATTTTATGTACTTACTAAAATGAATAA [XGTACX_site4317]”, the “gcPBM binding intensity (ln)” value came out at 8.52 ± 0.37.
Then “AATATATAAACATATACACACAAAAACATATATATA [CACACA_site4855]”, with 9.21 ± 0.33.
Then “AGTCTTTTACATTGCACACACATTTCTTTCCTTTTG [CACACA_site2988]”, with 9.61 ± 0.36; and “AAACATAAGAAACACACACACATATATATATATATA [CACACA_site3642]”, with 10.32 ± 0.064; and “TATATACACAAACACACACACACATACACCCACATA [CACACA_site8504]”, with 10.2 ± 0.16.
As for “TATAACATAAAACACACACACATACATACACAAAAA [CACACA_site1804]”, the figure is 10.1 ± 0.15.
Regarding “TAATTATGCGGACACACACACACACCCAACTAAAAA [CACACA_site5427]”, the “gcPBM binding intensity (ln)” value is 9.9 ± 0.26.
Regarding “TAGTATAATATGAACACACACACACGCACAAAAAAA [CACACA_site7035]”, the “gcPBM binding intensity (ln)” value stood at 9.94 ± 0.27.
Then “ATAATCCTTAAACACACACACACACTAATAAATAAA [CACACA_site8052]”, with 10.1 ± 0.25; and “TAAACATACAGATACACACACACACCCACAGAGACA [CACACA_site4429]”, with 10.15 ± 0.028; and “AAGAACAGAACGTACACACACATATATATATATATA [CACACA_site3457]”, with 10.2 ± 0.28.
Then “ATTTGGCATGGACACACACACACACCGACAGACATA [CACACA_site4491]”, with 10 ± 0.27; and “ATATAAATAAATACAACACACATGTCATATCTAAAT [CACACA_site7533]”, with 9.12 ± 0.39; and “GATAAAATAGGACCATATTCTTTAAAACGATAAAAT [XGTACX_negctrl_site405]”, with 8.73 ± 0.51.
Take “AAAAAAAGAAAAAAAACACACACAAATATAAATAAA [CACACA_site8309]”: the “gcPBM binding intensity (ln)” value stood at 9.46 ± 0.39.
As to “TTATATATACCATAATGTACTCTATTATATAAAAAA [XGTACX_site7464]”, the “gcPBM binding intensity (ln)” value was found to be 8.41 ± 0.4.
Turning to “CTATAAAAATATAATTGTACAAATTTTTATATCTTA [XGTACX_site7722]”, the “gcPBM binding intensity (ln)” value is 8.35 ± 0.45.
Regarding “ATACTTATGATAAATACACACTTGAAATTAAGGATT [CACACA_site4772]”, the “gcPBM binding intensity (ln)” value was determined as 8.85 ± 0.37.
For the sequence “TTTTATTTATCATACACACACAGAAAAAAAAAAAAA [CACACA_site158]”, the “gcPBM binding intensity (ln)” value was found to be 8.89 ± 0.32.
Then “TGAAAAAAAAAATACACACACGAGTTGTTATACATA [CACACA_site7486]”, with 9.09 ± 0.43; and “TATATAATTATAAGAACACACATATATATATATATA [CACACA_site2472]”, with 9.6 ± 0.16.
Then “TATAATCATATACACGCATGTATAAAATTTAATACT [TGCATGCA_site700]”, with 8.96 ± 0.35; and “AATGAAGACTTTTTTACACACTTCATATATTATATA [CACACA_site2034]”, with 8.9 ± 0.39; and “GTACATACATAAAACACACACATATATATATATATA [CACACA_site1826]”, with 10.17 ± 0.071.
In the case of “GTAAAAAAATAGCACACACACAAAAACACGCACAAA [CACACA_site6723]”, the “gcPBM binding intensity (ln)” value is 10.1 ± 0.23.
Then “AAAATACCCGGACACACACACATATATATATATATT [CACACA_site6137]”, with 9.88 ± 0.49; and “TACACAAGAAAATTCACACACACACCCATATATATA [CACACA_site3879]”, with 10.12 ± 0.092.
As for “TTTAAATACAGACATACACACATACACCCACATATA [CACACA_site8078]”, the figure is 9.61 ± 0.15.
For the sequence “ATCATAATTTATTATACACACAATACGTGACCTATT [CACACA_site6977]”, the “gcPBM binding intensity (ln)” value was 9.24 ± 0.47.
Then “CATATACATAGACACACACACACATAAATAAATATA [CACACA_site6749]”, with 9.91 ± 0.33.
For the sequence “AGGACAAGGGTTACATGTACATATATATATATATAT [XGTACX_site901]”, the “gcPBM binding intensity (ln)” value was determined as 10.2 ± 0.14.
In the case of “AACACAATAAAAATTAAAAATGTTAAGTAAATATAA [GTGCAC_negctrl_site60]”, the “gcPBM binding intensity (ln)” value is 8.68 ± 0.52.
As for “TGTTTATTTAATAATATTTTTTTTTTTATTATATTA [XGTACX_negctrl_site56]”, the figure is 8.31 ± 0.54.
Then “TATTTTTTTGTGTTTGGTACACACGTTATAAAAAAT [XGTACX_site2655]”, with 8.8 ± 0.36; and “TTATATGTATGAACAAGTACATGCTATAATTATAAA [XGTACX_site1399]”, with 8.57 ± 0.46.
As for “TATTTTTTAAAAATGGGTACACATAAATAAATAAAT [XGTACX_site7643]”, the figure is 8.58 ± 0.45.
On to “ATTATCTTATGTTATTTATTTGTCCCACATTTGTTA [TGCATGCA_negctrl_site402]”, for which the “gcPBM binding intensity (ln)” value came to 8.91 ± 0.46.
Then “ATCAAAAACATACCTACACACACAATATGTATATAT [CACACA_site9171]”, with 9.51 ± 0.28; and “TAAATAAAAAGACACACACACATATTTATATTTATA [CACACA_site7135]”, with 9.7 ± 0.19; and “ATATATAAAAAAGCTAGTACACAAAAATATATAATG [XGTACX_site3001]”, with 8.95 ± 0.54.
Then “ATTTCTCTATCGTAATGTACATAAAAAATGAAAAAA [XGTACX_site1201]”, with 8.51 ± 0.51.
As for “TTATTTTCTTTTTCTTGTACACACATAATATGGATG [XGTACX_site1481]”, the figure is 9.17 ± 0.54.
